Test results taken from publication PMC4336329 (PLoS ONE, 2015).
Among all 310,000 compounds or so, about 14,000 (4.5%) showed an effect of 50% or more. Effects have a minus sign here. The full list was thinned out, with strong results kept by preference.

Molecular target: human ether-à-go-go-related gene (hERG) potassium channel (human, UniProt Q12809)
Assay: primary screen, population patch clamp on CHO cells stably expressing hERG; higher = less effect of the substance
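Note: peak tail current of the secondary pulse compared with the same well before compound.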

human ether-à-go-go-related gene (hERG) potassium channel, sequence (Q12809 whole entry, looked up): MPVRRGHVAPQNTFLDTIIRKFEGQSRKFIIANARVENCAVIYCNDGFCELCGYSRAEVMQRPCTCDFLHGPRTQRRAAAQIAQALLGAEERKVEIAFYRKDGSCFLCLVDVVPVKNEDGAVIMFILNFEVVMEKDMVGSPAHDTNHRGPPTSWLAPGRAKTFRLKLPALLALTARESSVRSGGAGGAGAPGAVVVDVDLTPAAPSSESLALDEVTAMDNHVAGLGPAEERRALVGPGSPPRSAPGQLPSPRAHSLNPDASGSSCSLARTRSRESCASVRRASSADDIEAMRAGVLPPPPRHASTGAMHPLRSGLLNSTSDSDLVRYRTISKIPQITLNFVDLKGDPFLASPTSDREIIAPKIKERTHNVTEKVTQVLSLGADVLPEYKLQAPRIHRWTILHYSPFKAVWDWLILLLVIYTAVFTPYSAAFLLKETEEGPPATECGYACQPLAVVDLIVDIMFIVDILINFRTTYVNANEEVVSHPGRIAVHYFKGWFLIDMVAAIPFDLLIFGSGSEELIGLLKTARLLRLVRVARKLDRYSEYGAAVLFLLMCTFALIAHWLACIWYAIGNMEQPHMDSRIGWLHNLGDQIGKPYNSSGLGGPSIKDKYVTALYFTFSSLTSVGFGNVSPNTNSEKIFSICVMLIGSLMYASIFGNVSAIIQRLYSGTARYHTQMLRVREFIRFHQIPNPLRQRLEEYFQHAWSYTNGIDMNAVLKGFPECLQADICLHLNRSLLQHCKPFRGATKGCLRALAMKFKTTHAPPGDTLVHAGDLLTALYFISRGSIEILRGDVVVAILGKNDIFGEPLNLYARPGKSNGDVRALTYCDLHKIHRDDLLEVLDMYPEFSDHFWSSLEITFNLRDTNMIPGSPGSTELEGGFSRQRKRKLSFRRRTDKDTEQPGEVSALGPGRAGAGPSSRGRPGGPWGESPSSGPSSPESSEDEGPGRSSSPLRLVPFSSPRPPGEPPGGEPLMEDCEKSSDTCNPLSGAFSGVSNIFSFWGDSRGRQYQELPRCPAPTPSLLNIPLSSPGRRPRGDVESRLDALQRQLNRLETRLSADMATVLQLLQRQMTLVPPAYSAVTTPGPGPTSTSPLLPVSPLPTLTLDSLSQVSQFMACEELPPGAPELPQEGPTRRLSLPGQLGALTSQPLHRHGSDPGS

Row | SMILES | hERG current change (%, negative = inhibition) at 10uM [%]
1 | Cc1ccc(CSc2ccc(S(=O)(=O)N3CCOCC3)cn2)cc1 | -10.2
2 | Cc1ccn2cc(CCNC(=O)c3ccc(Br)o3)nc2c1 | -57.5
3 | CC(C)c1ccc(NC(=O)[C@H](NC(=O)[C@@H]2Cc3ccccc3CN2)c2ccccc2)cc1 | -6.39
4 | O=C(c1ccc(F)cc1)N1CCN(c2ccc([N+](=O)[O-])cc2-n2cccc2)CC1 | -65
5 | COc1ccc(CN2CCCC(C(=O)c3cccc(C(F)(F)F)c3)C2)cc1O (stereo not shown) | -62.2
6 | COC(=O)c1cc2sc(Cl)cc2n1CC(=O)Nc1ccc(OC)c(OC)c1OC | -68.9
7 | O=[N+]([O-])c1ccc2c(c1Nc1ccccc1Cl)=NC1(CCCCC1)N=2 | 3.29
8 | COCCN(C(=O)c1ccccc1F)c1nc(-c2ccc(OC)cc2)cs1 | 16.7
9 | Cc1cc([N+](=O)[O-])nn1CCCC(=O)N1CCN(c2ccccc2)CC1 | -21.4
10 | COc1ccc(C2CC(=O)C(C=NCCO)=C(O)C2)cc1OC (stereo not shown) | 4.15
11 | COC(=O)c1cccc(Oc2cccc(Cl)n2)c1 | 14.7
12 | CCc1ccccc1NC(=O)Cn1nc(C(F)(F)F)c2c1CCC2 | 7.74
13 | O=C(COC(=O)c1cc(S(=O)(=O)N2CCCC2)ccc1O)Nc1ccc(S(=O)(=O)N2CCOCC2)cc1 | 23.6
14 | COc1ccc(CN2CN(c3ccc(Cl)cc3)C(=O)N(n3cnnc3)C2)cc1 | -38.6
15 | C/C(CC(=O)Nc1cc(C)ccn1)=N\NC(=O)c1ccncc1 | 19.7
16 | CN(CC(=O)Nc1ccc(Cl)cc1)Cc1cc(=O)n2ccsc2n1 | -33.3
17 | COC(=O)CC1C(=O)NCCN1C(=O)CSc1nc2cc(Cl)ccc2o1 (stereo not shown) | 13.5
18 | Cl.FC(F)(F)c1cccc(N2CCNCC2)c1 | -13.3
19 | O=C(CN1CCCCCC1)N/N=C/c1ccc(Cl)c(Cl)c1 | -60
20 | NC(=O)CSc1oc(-c2cccs2)nc1S(=O)(=O)c1ccccc1 | -15.5
21 | CCOCC(=O)Nc1ccc(Br)c(C)c1 | 4.88
22 | CC(=O)NCc1ccc(S(=O)(=O)NC(C)CCc2ccccc2)cc1 (stereo not shown) | 13.3

Row | SMILES | hERG current change (%, negative = inhibition) at 10uM [%]
23 | COc1ccc(S(=O)(=O)N2CCC3(CC2)OCCN3S(=O)(=O)c2ccc(OC)cc2)cc1 | -24.1
24 | CCOC(=O)c1c(C)[nH]c(C)c1S(=O)(=O)N(C)CC(=O)Nc1ccccc1C | 14.4
25 | C[C@H](NS(=O)(=O)c1ccc2c(c1)OCCCO2)C(=O)N1CCN(c2ccc(F)cc2)CC1 | -34.8
26 | CN(C)c1ccc(CNc2ncc(Br)cc2Br)cc1 | -3.62
27 | CNC(=O)C1CCN(S(=O)(=O)c2c(C)noc2/C=C/c2cccc(C)c2)CC1 | 10.2
28 | COc1ccccc1N1CCN(C(=O)c2ccc(S(=O)(=O)N3CCCCC3)cc2)CC1 | -10.2
29 | Cc1cc(-c2nnc3n2N=C(c2ccccc2)CS3)n[nH]1 | -22.7
30 | C=CCOC(=O)C1=C[C@@H](c2csc3ccccc23)[C@H](CCCO)[C@@H](OCC)O1 | -27.7
31 | CCCC(=O)NC(c1ccc(Cl)cc1Cl)c1ccc2cccnc2c1O (stereo not shown) | 0.094
32 | COCCN(C(=O)c1cc2c(s1)CCCCC2)c1c(N)n(CC(C)C)c(=O)[nH]c1=O | 3.04
33 | Cc1cc(NC(=O)Nc2cc(F)ccc2F)no1 | 17.7
34 | Br.Cn1c(=N)n(CC(=O)c2cccs2)c2ccccc21 | -0.146
35 | CC(C)(C)OC(=O)N1CCC[C@H]1C(=O)Nc1ccc(Br)cc1 | 13.5
36 | CCOc1ccc(CCNC(=O)CSCc2ccc(C)cc2)cc1OCC | -2.33
37 | COc1cccc(-c2nc(CS(=O)(=O)CC(=O)NCCCN3CCc4ccccc4C3)c(C)o2)c1 | -71.6
38 | Cc1ccc(S(=O)(=O)NC(CC(=O)N2CCC3(CC2)OCCO3)c2ccco2)cc1 (stereo not shown) | 3.51
39 | O=P(C(c1ccc2c(c1)OCO2)N1CCOCC1)(N1CCOCC1)N1CCOCC1 (stereo not shown) | 4.64
40 | C=C[C@]1(C)C[C@@H](OC(=O)CSCCN(CC)CC)[C@]2(C)C(C)CC[C@]3(CCC(=O)[C@H]32)[C@@H](C)[C@@H]1O.O=C(O)/C=C/C(=O)O (stereo partly shown) | -68.3
41 | Cn1c(=O)c(C(=O)CN2CCCCCC2)c(N)n(Cc2ccccc2)c1=O | -13.5
42 | COc1ccccc1NC(=O)N1CCC(c2nc3ccccc3o2)CC1 | -6.16
43 | COC(=O)c1ccc(NC(=O)C2CCCN(S(=O)(=O)c3cnc[nH]3)C2)cc1 (stereo not shown) | 3.35
44 | CC(=O)Cn1ncc(N2CCCCC2)c(Cl)c1=O | 17.8

Row | SMILES | hERG current change (%, negative = inhibition) at 10uM [%]
45 | CCC(=O)Nc1cc(C(=O)O)ccc1Sc1ccc(C)cc1 | 4.85
46 | CCOc1ccc(CCNC(=O)COC(=O)c2cccnc2OCC)cc1OCC | -1.87
47 | COc1ccccc1N1CCN(c2ccnc3cc(Cl)ccc23)CC1 | -43.4
48 | Cc1ccccc1NC(=S)N(CCN(C)C)C(C)c1ccco1 (stereo not shown) | -12.1
49 | CCOC(=O)C1(CCc2ccccc2)CCN(C(=O)c2occc2C)CC1 | -63.3
50 | Clc1ccc(OCCCn2ccnc2)c(Br)c1.O=C(O)C(=O)O | -18.6
51 | Cc1cccc(NC(=O)c2cc3c([nH]c4ccccc43)c(C)n2)c1C | 11.6
52 | CC(=O)N1CCN(Cc2nc3cc(NC(=O)c4ccc(Cl)cc4)ccc3n2C)CC1 | -65.8
53 | Cc1ccc(S(=O)(=O)c2c(C)nn(C(C)(C)C)c2OC(=O)C(C)(C)C)cc1 | 15.6
54 | C=CCn1c(=O)c2ccccc2n2c(SCc3nc4ccccc4s3)nnc12 | -34.4
55 | O=C(NCc1ccco1)C1CC(c2ccc(Cl)c(Cl)c2)=NO1 (stereo not shown) | 8.51
56 | COc1ccc(NC(=S)N2CCN(C/C=C/c3ccccc3)CC2)c(OC)c1 | -64.2
57 | CC(=NCC1CCCO1)C1=C(O)CC(C)(C)CC1=O (stereo not shown) | -5.04
58 | Cc1ccc(O)c(Nc2c3ccccc3nc3ccccc23)c1 | -52.8
59 | Cn1c(=O)c2c(nc(OCc3cccnc3)n2Cc2ccccc2)n(C)c1=O | -32.8
60 | O=C(CC1OC(=O)c2ccccc21)Nc1cc(S(=O)(=O)N2CCOCC2)ccc1OCC(F)(F)F (stereo not shown) | -52.2
61 | CC(=O)c1ccc(N2CCN(C(=S)NCCCN(C)C)CC2)cc1 | 2.47
62 | CN(C)c1ccc(NC(=O)CN2CCC(C(=O)c3ccc(F)cc3)CC2)cc1 | -32.1
63 | Cc1ccc(-c2nnc(OCCN3CCOCC3)c3ccccc23)cc1 | -43.4
64 | CC(OC(=O)c1ccc(Br)c(S(=O)(=O)N2CCOCC2)c1)C(=O)NC1CCCCC1C (stereo not shown) | -49.9
65 | CC1CC(C)CN(CCCNC(=O)C2CCCN(S(=O)(=O)N3CC(C)CC(C)C3)C2)C1 (stereo not shown) | -61
66 | CCOC(=O)C1=C(c2ccccc2)Nc2ncnn2C1c1ccc(OC)c(OC)c1OC (stereo not shown) | -5.55

Row | SMILES | hERG current change (%, negative = inhibition) at 10uM [%]
67 | COc1ccc2c(c1)nc(SCC(O)c1ccccc1)n2C (stereo not shown) | -60.2
68 | CSc1cccc(NC(=S)NCCCN2CCN(c3ccc(F)cc3)CC2)c1 | -66.7
69 | Cc1cc(NC(=O)CSc2nnc(-c3ccco3)n2Cc2ccco2)no1 | -24.7
70 | CSc1ccccc1NC(=O)Cn1ccsc1=N | 33.3
71 | O=C(CSc1nc2ncc(Br)cc2[nH]1)c1ccc([N+](=O)[O-])cc1 | -66.9
72 | COC(=O)C(C)Sc1ccc2nnc(-c3ccc(F)cc3)n2n1 (stereo not shown) | -27
73 | CCOC(=O)c1ccc2c(c1)n(CC)c(/C=C/Nc1ccccc1)[n+]2CC.[I-] | -80
74 | COc1cc(C(=O)OCC(=O)Nc2cccc(S(=O)(=O)N3CCOCC3)c2)ccc1OCC(C)C | 18.3
75 | O=[N+]([O-])c1cccnc1Sc1ccc(Cl)cc1 | -11
76 | N#Cc1cc(NC2CCCC2)c([N+](=O)[O-])cc1C#N | -5.68
77 | Cc1ccn2cc(-c3cccc(NC(=O)C(C)C)c3)nc2c1 | 3.3
78 | CCOc1ccc(OCC)c(NC(=O)CN2CCN(CC)CC2)c1.Cl | -43.3
79 | Nc1nc2ncc(C(=O)c3cc(F)ccc3O)cc2s1 | -0.22
80 | CCOc1ccc(CC2CC(=O)NC2=O)cc1 (stereo not shown) | 12.5
81 | O=C(NCCc1ccccc1)C1CCN(C(=O)c2ccc([N+](=O)[O-])cc2)CC1 | -63.2
82 | O=S(=O)(c1ccc(Cl)cc1)N1CCN(C(=S)Nc2ccccc2F)CC1 | 2.92
83 | Cn1c(CSCc2ccc(F)cc2)nnc1SCC(=O)Nc1cccc(C(=O)O)c1 | 9.71
84 | CCOC(=O)c1ccc(N2C(=O)CC(Nc3ccc(CCO)cc3)C2=O)cc1 (stereo not shown) | -25.5
85 | COc1ccc(C(CNC(=O)c2oc3ccc(OC)cc3c2C)N2CCCC2)cc1 (stereo not shown) | -67.5
